Data from the supplement of paper PMC10849652.
The full data set covers some 7,900 targets. This sample favours those with a hit. About 0.6% of all pairs of compound and target were hits.

Legend:
Assay in all cases: log2 fold change, soluble protein after heating vs DMSO (PISA); higher = thermal stabilisation; K562 cells, 10 uM, 30 min; active = over 0.2 and 3.5 SD of the protein, either way, in both replicates (recomputed)
[1] = compound: C1=CC=C(C=C1)[C@H](COC2=CC3=C(C=C2)NC(=O)N3)NC(=O)C4=CC=CN(C4=O)CC5=CC(=C(C=C5)F)F
Summary of the method: (§1)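 K562 cells at 2×10^6 cells/mL were given 10 μM compound for 30 min. Aliquots then went through 3 min of heating across 48°C-58°C, were pooled, and were extracted in PBS with 0.5% NP-40 at 4°C, and the supernatant after 21,000xg for 90 min was quantified by TMTpro 16plex LC-MS/MS with channel sums equalised. Thermal stability relative to control samples, from duplicates, is given as log2 fold change.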

[2] = compound: CC1=C(SC2=C1C(=N[C@H](C3=NN=C(N32)C)CC(=O)N)C4=CC=C(C=C4)Cl)C
Summary of the method: as §1

[3] = compound: CC1=C2C(=CC=C1)N=C(N(C2=O)C3=CC=CC=C3C)CN4C=NC5=C(N=CN=C54)N
Summary of the method: as §1

[4] = compound: Cc1sc2c(c1C)C(c1ccc(Cl)cc1)=N[C@@H](CC(=O)OC(C)(C)C)c1nnc(C)n1-2
Summary of the method: as §1

[5] = compound: c1ccc([C@@H]2C[C@H]2NC2CCNCC2)cc1
Summary of the method: as §1

Measured: log2 fold change

DPH5 isoform 5 (UniProt Q9H2P9)
Sequence of UniProt Q9H2P9 (Q9H2P9 whole entry, looked up): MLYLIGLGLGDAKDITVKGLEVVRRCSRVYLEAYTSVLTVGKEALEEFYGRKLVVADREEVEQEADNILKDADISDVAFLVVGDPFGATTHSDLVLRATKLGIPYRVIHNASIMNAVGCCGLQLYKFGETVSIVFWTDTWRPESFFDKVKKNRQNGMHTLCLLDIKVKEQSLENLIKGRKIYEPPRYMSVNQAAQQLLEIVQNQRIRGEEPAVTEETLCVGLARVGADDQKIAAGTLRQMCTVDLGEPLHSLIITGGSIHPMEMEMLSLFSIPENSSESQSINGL
inactive: [1] -0.025 | [2] 0.054 | [3] 0.092 | [4] -0.009 | [5] 0

DLD (UniProt P09622)
Sequence of UniProt P09622 (P09622 whole entry, looked up): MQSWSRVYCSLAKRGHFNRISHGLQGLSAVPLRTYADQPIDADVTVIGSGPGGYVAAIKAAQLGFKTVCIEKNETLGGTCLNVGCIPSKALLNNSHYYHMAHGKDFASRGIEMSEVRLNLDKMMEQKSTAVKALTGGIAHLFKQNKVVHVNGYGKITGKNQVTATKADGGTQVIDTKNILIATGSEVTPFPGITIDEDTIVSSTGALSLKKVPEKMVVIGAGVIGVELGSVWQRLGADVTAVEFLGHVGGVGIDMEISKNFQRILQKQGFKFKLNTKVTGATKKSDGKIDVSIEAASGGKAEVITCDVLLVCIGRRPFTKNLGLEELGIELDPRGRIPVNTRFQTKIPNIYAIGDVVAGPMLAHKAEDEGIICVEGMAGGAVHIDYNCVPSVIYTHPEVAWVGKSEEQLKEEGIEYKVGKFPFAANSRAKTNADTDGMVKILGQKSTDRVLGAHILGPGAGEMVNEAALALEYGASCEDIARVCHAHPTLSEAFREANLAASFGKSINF
inactive: [1] 0.016 | [2] 0.006 | [3] -0.005 | [4] -0.016 | [5] 0.044

DIP2A (UniProt Q14689)
Sequence of UniProt Q14689 (Q14689 whole entry, looked up): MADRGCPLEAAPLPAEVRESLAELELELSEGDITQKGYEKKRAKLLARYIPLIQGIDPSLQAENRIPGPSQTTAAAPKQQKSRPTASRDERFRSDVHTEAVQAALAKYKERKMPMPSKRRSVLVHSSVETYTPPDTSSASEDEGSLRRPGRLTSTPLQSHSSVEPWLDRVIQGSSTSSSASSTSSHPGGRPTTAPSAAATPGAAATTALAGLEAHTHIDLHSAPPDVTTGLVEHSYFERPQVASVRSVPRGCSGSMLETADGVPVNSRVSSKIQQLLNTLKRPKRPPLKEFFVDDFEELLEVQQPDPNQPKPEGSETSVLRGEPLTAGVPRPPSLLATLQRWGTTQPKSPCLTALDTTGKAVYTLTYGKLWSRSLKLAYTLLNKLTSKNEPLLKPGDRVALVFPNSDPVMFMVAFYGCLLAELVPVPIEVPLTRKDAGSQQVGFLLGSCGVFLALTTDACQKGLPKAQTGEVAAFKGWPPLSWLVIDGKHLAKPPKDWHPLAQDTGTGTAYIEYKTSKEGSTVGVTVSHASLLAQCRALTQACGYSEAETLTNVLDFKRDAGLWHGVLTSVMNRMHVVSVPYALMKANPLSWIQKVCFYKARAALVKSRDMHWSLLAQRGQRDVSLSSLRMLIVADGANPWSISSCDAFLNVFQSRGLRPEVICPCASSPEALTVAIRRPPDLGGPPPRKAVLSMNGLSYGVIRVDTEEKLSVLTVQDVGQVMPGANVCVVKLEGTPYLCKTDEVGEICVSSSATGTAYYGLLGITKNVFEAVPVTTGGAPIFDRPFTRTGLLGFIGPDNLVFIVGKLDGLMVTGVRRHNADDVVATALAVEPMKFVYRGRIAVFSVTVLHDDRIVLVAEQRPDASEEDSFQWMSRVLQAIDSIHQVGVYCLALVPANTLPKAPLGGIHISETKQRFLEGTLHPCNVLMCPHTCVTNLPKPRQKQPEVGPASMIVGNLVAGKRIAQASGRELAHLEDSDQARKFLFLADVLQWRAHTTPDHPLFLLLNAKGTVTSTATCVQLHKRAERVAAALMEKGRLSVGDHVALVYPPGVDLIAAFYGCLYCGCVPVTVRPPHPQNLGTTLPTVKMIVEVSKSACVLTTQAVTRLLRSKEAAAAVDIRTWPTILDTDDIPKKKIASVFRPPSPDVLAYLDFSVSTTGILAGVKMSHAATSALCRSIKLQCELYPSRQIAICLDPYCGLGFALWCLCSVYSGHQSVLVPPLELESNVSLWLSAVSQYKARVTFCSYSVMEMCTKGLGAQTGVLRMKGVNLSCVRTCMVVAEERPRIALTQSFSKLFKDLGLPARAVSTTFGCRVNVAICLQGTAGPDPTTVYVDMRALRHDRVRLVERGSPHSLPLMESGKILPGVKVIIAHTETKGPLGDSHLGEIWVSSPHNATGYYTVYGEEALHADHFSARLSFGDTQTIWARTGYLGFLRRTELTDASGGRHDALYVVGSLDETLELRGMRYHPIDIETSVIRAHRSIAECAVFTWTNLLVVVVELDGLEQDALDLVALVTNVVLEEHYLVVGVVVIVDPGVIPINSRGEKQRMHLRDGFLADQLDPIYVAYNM
inactive: [1] -0.03 | [2] 0.042 | [3] -0.149 | [4] 0.019 | [5] -0.078

DBR1 (UniProt Q9UK59)
Sequence of UniProt Q9UK59 (Q9UK59 whole entry, looked up): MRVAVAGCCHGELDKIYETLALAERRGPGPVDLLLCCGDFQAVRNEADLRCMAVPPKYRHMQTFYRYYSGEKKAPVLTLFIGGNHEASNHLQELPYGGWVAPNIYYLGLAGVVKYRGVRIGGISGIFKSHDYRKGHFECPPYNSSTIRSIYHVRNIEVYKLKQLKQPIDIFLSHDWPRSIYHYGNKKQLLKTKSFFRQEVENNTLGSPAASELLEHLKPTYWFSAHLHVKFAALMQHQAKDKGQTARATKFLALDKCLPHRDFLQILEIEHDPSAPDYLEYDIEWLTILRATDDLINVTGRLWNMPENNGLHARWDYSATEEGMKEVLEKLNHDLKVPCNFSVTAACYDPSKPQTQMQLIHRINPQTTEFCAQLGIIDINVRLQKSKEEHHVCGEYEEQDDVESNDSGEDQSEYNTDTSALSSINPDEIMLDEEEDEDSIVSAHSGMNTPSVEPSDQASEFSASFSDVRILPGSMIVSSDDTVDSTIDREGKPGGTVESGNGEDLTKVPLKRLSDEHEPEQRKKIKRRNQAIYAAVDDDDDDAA
inactive: [1] 0.023 | [2] 0 | [3] 0 | [4] 0.017 | [5] 0.057

DNAH11 (UniProt Q96DT5)
inactive: [1] 0.047 | [2] -0.387 | [3] 0.089 | [4] -0.021 | [5] 0.092

DUS2 (UniProt Q9NX74)
Sequence of UniProt Q9NX74 (Q9NX74 whole entry, looked up): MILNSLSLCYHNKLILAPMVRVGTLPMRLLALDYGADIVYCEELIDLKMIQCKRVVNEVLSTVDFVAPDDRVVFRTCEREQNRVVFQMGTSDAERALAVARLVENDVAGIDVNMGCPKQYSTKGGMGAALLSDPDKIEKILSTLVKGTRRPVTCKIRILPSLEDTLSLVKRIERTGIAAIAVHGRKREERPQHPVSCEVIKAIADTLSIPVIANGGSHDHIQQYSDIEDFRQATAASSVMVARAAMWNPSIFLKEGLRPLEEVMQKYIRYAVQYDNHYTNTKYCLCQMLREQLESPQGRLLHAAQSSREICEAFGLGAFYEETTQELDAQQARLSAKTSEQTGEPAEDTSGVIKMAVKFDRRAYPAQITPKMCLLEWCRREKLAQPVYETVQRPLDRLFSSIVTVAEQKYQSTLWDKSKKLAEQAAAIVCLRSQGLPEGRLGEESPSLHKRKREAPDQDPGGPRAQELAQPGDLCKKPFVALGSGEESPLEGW
inactive: [1] 0.024 | [2] 0.055 | [3] 0.109 | [4] -0.087 | [5] -0.023

EIF4E2 (UniProt O60573)
inactive: [1] -0.043 | [2] -0.01 | [3] -0.007 | [4] -0.06 | [5] 0.055

DCAF6 isoform 3 (UniProt Q58WW2)
Sequence of UniProt Q58WW2 (Q58WW2 whole entry, looked up): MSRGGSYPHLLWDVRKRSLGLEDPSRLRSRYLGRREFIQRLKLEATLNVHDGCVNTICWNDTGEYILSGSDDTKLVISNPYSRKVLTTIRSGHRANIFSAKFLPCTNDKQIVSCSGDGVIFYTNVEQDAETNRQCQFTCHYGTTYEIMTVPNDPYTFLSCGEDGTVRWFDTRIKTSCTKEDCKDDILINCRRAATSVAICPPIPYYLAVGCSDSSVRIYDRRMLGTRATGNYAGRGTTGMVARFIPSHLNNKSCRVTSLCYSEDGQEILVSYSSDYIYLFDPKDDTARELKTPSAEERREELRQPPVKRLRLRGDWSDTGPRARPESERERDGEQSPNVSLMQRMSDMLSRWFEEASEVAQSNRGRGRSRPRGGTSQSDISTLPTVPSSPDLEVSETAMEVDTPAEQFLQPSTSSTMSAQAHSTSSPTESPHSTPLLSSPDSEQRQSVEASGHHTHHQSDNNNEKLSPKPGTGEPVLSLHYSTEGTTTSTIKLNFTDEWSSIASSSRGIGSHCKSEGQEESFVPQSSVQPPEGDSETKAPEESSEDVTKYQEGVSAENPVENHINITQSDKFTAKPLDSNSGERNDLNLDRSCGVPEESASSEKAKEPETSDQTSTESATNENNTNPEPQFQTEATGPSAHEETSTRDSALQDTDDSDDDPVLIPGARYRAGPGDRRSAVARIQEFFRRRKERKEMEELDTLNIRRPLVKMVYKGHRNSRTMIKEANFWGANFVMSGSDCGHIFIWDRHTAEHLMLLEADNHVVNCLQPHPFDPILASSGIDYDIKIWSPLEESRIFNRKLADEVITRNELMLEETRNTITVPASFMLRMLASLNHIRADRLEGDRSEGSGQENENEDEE
inactive: [1] 0.04 | [2] -0.017 | [3] 0.003 | [4] 0.032 | [5] 0.027

DNAJB1 (UniProt P25685)
Sequence of UniProt P25685 (P25685 whole entry, looked up): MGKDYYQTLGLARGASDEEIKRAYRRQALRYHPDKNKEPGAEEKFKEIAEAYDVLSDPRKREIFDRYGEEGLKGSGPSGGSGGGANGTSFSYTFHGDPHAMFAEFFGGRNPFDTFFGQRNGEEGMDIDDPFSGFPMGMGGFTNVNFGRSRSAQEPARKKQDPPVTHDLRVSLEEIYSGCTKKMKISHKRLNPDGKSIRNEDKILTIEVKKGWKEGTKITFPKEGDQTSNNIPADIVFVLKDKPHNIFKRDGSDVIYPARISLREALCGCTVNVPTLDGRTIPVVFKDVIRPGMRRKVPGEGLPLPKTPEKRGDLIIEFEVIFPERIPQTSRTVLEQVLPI
inactive: [1] -0.019 | [2] 0.015 | [3] 0.066 | [4] -0.003 | [5] -0.026

EED, A0A5F9ZI63
inactive: [1] 0.002 | [2] 0.011 | [3] 0.03 | [4] -0.029 | [5] -0.006

EXOC1 (UniProt Q9NV70)
inactive: [1] -0.095 | [2] 0.021 | [3] 0.121 | [4] 0.027 | [5] -0.075

CYBA (UniProt P13498)
Sequence of UniProt P13498 (P13498 whole entry, looked up): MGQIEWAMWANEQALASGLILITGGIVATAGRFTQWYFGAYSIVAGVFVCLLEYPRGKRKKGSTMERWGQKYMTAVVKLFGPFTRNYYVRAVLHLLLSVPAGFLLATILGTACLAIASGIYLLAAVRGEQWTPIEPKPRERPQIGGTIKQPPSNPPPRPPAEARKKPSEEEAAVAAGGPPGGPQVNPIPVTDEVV
inactive: [1] 0.007 | [2] 0.034 | [3] -0.013 | [4] 0.027 | [5] 0.031
